From the supplement of paper PMC11732987, “Enantioselective OTUD7B fragment discovery through chemoproteomics screening and high-throughput optimisation” (Communications Chemistry, 2025)

Tests used:
Assay in all cases: log2 ratio of Biotin-Ahx-Ub-VS probe labelling (fragment/DMSO); higher = less target engagement (more negative = stronger competition), active = hit call of the paper (q ≤ 0.05, log2 ratio ≤ -1)
Details in all cases: compound concentration: 200 uM; treatment time: 3 h
USP34 = USP34 (UniProt Q70CQ2)
Chain of USP34 (Q70CQ2 whole entry, the tested form may be a part): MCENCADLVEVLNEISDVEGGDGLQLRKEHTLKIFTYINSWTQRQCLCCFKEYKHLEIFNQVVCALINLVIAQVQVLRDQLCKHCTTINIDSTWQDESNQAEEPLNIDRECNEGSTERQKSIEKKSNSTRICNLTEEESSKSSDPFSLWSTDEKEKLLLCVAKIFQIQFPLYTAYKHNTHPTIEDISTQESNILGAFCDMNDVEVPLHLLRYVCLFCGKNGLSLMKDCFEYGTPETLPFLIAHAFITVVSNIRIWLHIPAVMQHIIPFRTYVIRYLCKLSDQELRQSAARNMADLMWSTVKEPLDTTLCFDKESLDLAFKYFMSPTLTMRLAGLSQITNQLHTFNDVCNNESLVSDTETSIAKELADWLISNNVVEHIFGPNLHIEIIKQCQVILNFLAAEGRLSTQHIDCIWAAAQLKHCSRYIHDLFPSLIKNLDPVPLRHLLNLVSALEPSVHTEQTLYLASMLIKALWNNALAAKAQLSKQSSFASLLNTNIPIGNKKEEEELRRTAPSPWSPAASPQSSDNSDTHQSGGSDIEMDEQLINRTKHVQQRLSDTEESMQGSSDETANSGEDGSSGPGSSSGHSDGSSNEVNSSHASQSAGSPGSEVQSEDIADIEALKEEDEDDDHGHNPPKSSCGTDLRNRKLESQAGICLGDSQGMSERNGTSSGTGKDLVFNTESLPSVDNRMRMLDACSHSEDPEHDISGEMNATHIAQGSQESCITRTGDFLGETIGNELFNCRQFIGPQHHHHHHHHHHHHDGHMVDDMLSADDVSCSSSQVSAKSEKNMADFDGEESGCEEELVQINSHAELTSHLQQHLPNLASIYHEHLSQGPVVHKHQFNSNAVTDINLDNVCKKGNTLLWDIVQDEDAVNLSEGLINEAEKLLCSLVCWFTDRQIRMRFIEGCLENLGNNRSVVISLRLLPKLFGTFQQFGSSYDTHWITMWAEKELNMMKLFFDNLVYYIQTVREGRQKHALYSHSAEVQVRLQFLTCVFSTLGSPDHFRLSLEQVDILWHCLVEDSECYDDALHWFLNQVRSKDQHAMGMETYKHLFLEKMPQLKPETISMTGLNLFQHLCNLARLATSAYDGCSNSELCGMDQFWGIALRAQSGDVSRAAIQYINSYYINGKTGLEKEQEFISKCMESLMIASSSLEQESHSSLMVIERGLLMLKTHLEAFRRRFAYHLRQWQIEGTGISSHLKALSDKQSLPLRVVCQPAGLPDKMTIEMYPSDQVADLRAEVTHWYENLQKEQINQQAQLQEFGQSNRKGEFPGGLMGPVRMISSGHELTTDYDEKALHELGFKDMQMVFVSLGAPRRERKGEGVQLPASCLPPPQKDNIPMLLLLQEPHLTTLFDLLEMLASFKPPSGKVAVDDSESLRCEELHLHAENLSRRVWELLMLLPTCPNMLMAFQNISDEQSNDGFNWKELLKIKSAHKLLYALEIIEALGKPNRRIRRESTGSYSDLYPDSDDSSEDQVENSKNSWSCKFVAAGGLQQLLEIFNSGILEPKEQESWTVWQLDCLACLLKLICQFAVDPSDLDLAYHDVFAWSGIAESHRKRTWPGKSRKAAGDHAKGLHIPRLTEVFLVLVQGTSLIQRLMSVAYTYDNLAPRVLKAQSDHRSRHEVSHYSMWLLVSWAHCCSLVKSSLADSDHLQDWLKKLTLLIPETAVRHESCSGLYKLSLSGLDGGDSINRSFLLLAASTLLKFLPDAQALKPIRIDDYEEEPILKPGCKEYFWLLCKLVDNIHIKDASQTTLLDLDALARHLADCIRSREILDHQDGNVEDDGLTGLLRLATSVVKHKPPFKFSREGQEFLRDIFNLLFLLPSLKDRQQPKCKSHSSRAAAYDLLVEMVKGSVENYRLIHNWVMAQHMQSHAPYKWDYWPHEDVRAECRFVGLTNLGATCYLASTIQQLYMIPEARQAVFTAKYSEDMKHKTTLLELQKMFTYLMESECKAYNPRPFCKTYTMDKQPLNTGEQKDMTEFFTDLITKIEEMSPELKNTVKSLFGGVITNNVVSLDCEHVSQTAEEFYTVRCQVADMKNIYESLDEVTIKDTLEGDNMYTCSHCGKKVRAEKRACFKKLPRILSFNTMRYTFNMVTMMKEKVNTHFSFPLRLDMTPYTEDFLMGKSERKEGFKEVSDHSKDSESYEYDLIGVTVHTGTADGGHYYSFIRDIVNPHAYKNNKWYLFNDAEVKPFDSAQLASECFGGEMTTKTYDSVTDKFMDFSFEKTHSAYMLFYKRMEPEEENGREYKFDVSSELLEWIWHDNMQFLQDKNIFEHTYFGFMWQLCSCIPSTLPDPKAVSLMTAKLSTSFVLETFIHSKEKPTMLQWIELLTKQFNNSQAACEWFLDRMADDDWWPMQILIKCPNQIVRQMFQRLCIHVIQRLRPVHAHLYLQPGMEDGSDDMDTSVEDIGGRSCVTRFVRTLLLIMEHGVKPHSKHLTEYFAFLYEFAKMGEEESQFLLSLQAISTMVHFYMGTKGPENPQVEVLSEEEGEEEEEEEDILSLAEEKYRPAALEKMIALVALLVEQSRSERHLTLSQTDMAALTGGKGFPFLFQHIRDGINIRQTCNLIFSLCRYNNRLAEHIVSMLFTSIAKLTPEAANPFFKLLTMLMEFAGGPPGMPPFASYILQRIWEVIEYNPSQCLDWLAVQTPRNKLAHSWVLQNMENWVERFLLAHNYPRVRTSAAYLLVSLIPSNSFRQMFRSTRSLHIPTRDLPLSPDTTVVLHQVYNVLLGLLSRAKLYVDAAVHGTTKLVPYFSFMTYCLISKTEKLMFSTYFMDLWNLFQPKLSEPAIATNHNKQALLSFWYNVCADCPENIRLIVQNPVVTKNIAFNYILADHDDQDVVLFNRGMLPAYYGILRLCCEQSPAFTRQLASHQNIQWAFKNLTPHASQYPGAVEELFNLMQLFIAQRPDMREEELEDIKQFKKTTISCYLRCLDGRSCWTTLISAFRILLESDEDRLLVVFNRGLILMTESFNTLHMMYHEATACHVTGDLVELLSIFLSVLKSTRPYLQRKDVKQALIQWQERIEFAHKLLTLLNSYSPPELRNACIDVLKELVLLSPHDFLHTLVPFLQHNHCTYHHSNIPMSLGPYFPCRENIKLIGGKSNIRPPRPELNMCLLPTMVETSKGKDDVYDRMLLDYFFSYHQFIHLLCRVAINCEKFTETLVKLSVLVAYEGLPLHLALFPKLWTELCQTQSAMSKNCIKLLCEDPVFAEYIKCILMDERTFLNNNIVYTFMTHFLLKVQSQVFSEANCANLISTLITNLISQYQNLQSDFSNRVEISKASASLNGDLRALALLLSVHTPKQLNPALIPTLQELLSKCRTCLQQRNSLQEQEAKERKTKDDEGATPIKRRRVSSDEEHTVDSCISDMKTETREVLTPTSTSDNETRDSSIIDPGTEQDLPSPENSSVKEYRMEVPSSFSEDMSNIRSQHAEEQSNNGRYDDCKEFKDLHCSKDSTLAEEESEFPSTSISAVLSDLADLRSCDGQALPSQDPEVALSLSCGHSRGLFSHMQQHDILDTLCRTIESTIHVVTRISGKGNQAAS
Method in brief: (§1)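 Triplicate samples of HEK293T lysate, 495 µg each, received fragment at 200 µM or vehicle for 3 h, followed by Biotin-Ahx-Ub-VS (0.5 µM final) for 1 h. After NeutrAvidin enrichment of labelled DUBs and LysC/trypsin digestion, peptides were run by diaPASEF LC-MS/MS. The values are average log2 fragment/vehicle ratios from global-median-normalised Spectronaut label-free quantities, tested by unpaired t-test on proteins having ≥2 unique peptides.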

USP36 = target: T1, USP36 (UniProt Q9P275)
T1 sequence (whole entry): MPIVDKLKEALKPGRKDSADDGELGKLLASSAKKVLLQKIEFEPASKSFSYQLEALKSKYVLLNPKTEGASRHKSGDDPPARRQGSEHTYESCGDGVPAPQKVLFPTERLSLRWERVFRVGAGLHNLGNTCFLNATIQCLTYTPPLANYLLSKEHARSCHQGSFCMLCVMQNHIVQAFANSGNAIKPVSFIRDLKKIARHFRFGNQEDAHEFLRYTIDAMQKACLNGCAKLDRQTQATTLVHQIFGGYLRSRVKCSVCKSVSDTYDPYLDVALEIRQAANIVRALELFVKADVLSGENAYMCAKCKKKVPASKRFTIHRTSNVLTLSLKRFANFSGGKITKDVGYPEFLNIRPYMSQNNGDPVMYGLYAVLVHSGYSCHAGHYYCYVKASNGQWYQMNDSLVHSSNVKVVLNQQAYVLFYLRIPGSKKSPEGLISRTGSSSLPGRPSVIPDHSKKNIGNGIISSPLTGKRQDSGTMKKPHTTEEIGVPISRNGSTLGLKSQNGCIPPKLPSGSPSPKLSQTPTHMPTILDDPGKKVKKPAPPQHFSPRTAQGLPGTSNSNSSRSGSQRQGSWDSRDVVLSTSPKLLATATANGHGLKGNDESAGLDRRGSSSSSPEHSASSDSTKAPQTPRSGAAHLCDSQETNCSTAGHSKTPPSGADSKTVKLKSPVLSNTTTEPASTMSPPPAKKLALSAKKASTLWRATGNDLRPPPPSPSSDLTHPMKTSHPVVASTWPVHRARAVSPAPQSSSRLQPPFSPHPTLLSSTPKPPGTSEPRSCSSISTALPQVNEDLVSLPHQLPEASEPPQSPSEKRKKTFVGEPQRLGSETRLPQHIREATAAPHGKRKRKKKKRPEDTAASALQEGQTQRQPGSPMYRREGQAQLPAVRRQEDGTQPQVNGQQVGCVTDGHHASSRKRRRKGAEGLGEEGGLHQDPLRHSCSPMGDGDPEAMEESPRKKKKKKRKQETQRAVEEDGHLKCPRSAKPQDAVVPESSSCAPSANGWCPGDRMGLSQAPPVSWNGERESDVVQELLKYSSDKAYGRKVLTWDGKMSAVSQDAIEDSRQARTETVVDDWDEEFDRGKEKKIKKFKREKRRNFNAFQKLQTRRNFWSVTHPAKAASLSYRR
Method in brief: as §1

USP38 = target: T2, USP38 (UniProt Q8NB14)
T2 sequence (whole entry): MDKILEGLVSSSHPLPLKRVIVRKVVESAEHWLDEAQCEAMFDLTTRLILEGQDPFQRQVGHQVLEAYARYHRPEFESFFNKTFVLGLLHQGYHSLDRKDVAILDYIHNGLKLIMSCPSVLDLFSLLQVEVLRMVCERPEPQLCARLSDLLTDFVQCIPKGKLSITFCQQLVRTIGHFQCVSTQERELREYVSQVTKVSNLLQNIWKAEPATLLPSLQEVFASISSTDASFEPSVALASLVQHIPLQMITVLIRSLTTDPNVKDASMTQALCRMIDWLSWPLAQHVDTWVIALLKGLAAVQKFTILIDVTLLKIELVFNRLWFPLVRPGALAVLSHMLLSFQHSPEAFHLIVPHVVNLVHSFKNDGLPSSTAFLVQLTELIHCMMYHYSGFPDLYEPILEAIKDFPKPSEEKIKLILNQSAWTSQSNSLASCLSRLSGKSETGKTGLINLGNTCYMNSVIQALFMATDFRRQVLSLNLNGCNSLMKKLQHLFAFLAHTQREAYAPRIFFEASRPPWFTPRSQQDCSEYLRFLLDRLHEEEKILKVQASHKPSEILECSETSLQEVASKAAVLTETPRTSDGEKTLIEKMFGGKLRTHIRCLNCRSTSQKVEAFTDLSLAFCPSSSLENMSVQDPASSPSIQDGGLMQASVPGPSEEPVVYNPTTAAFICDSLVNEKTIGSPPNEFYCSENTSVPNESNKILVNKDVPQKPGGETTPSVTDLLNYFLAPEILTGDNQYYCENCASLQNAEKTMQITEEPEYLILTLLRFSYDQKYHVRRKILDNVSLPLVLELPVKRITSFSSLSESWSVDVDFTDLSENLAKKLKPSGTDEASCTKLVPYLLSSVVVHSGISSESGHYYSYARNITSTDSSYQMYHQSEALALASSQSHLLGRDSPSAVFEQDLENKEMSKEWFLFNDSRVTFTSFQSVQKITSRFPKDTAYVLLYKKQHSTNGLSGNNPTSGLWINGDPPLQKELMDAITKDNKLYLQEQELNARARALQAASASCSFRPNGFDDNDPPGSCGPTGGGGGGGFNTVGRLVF
Method in brief: as §1

USP39 = target: T3, USP39 (UniProt Q53GS9)
T3 sequence (whole entry): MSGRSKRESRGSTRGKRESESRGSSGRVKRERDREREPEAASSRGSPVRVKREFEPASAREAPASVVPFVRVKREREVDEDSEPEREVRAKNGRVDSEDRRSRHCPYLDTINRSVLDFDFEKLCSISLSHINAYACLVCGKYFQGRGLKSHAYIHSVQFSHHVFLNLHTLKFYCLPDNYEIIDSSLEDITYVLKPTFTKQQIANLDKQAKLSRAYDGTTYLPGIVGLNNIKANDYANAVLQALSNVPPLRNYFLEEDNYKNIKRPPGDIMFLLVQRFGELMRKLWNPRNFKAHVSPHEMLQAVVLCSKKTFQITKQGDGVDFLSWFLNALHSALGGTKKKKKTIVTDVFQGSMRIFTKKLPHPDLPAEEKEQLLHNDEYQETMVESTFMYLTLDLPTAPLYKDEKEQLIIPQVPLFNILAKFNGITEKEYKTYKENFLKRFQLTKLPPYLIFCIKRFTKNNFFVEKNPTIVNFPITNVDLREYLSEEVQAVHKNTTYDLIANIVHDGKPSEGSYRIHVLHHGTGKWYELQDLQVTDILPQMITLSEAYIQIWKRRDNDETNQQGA
Method in brief: as §1

USP4 = target: T4, USP4 (UniProt Q13107)
T4 sequence (whole entry): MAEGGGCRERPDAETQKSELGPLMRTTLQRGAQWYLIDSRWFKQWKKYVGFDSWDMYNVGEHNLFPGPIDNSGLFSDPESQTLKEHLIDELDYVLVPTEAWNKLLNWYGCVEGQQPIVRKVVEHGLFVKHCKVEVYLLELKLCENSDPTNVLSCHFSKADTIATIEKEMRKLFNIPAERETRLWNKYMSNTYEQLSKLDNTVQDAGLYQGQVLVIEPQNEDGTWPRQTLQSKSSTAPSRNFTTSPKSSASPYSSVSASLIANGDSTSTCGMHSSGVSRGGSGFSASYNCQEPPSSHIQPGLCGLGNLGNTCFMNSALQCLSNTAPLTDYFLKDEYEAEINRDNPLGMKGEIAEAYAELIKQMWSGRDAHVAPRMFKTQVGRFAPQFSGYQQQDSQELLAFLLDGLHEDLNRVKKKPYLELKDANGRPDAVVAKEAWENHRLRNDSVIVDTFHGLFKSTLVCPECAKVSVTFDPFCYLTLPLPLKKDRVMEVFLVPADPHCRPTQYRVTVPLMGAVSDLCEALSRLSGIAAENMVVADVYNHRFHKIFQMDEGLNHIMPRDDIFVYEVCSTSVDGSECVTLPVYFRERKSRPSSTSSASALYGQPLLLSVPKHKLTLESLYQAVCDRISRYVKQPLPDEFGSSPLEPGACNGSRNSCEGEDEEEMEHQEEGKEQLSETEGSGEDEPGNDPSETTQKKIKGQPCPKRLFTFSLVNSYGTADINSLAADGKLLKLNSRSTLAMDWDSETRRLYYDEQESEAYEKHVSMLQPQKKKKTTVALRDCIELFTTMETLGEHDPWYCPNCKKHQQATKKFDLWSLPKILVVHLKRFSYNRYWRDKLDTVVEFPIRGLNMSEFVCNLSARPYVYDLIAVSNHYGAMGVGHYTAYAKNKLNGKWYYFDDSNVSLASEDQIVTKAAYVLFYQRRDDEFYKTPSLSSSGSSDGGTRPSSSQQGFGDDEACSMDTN
Method in brief: as §1

Measured: log2 ratio of Biotin-Ahx-Ub-VS probe labelling

O=C(CCl)N1CC2(CCOCC2)C1
inactive: USP34 -0.0656 | USP36 -0.243 | USP38 0.103 | USP39 0.364 | USP4 -0.0394
